Pf Dd2 growth = qHTS Primary assay for Inhibitors of Plasmodium falciparum Dd2 growth in vitro. actives 4.3% (n = 120,000). AID 1347417, 2020. Potency, µM (series often up to 28.9 µM), for the others: top-dose activity, negative = inhibition, hits mostly inhibitors. P. falciparum Dd2 growth, SYBR Green, 72 h; active means well fitted inhibition curve with a large enough effect;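 further: plate controls were DMSO vehicle for no effect and reference drug for full effect; nearly all actives have a fitted effect of over 65% in size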
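Readout: SYBR Green fluorescence, 485 nm excitation, 535 nm emission, after ~16 h lysis at 37C. Before that, Dd2-infected red cells (2.5% hematocrit) grew 72 h with compound, 29 uM top final concentration.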
Active calls of the source: *; i = inactive; [ ] = remark or other dose. Shown is part of a subset that was picked to be rich in hits. Potency means the concentration at half of the fitted maximal effect.

SMILES	Pf Dd2 growth
CC(C)(C)OC(=O)N1CCC(c2c(C(=O)N3CCN(c4ccccn4)CC3)cnn2-c2ccccc2)CC1	-22%
O=C1NCc2ccccc2CC12CCN(Cc1ccccc1)CC2	-27%
CCn1cc(CN2CCCC23CCN(c2cc(C)nc4ccccc24)CC3)c(C)n1	2µM*
CSc1ccc(-c2ccc3c(c2)C(=O)N2CCN(C(=O)CCC(=O)O)C[C@H]2C(=O)N3)cc1	42%
COc1ccccc1C(=O)N1CCCN(C)c2ccccc21	-12%
CCC(CC)C(=O)N1C[C@@H]2OCC(=O)N(Cc3ccccc3)[C@@H]2C1	i
Cc1ccc(C)c(C(=O)NC2CCN(c3cc(C(F)(F)F)nc(C)n3)CC2)c1	-8%
O=C(CCCn1c(=O)[nH]c2ccccc2c1=O)N1CCN(c2ccccc2)CC1	10µM*
CCOC(=O)c1c(C)sc(-c2c(-c3cc(C)ccc3C)[nH]c3c2c(=O)n(C)c(=O)n3C)c1O	10µM*
O=C(c1ccccc1F)N1CCC2(CC1)COc1ccccc1CN2	1.1µM*
COc1ccc(-c2noc(C(=O)O)c2[C@@H](C)NC(=O)c2cnccn2)cc1	17%[44.1 µM]
COc1ccc(CCNc2ncnc3c2c(-c2ccccc2)cn3-c2ccc(Cl)cc2)cc1OC	i
Cc1nc(-c2ccco2)cc([C@H]2CN3CC[C@H]2C[C@@H]3CNC2CCOCC2)n1	11µM*
O=C(O)C1CCc2sc(C(=O)N3CCCCCC3)cc2C1 (configuration not stated)	-11%
Cc1ccc(CNC(=O)NCC23CCC=C2N(C)C(=O)CC3)cc1 (configuration not stated)	-2%
COc1ccc(-c2cnc3[nH]cc(CC(=O)Nc4ccc(OC)nc4)c3c2)cc1	11µM*
CC(C)(C)C(=O)N1CC[C@@H](CC(=O)O)[C@@H](CCN2CCC(n3c(=O)[nH]c4ccccc43)CC2)C1	-5%
Cc1cccc(CN2C(=O)CN=C(c3ccccc3)c3ccccc32)c1	-14%
O=C1NCC2(CCN(C(=O)c3ccccc3F)CC2)Oc2ccccc21	-16%
CCOc1ccc2c(n1)CCN(C(=O)c1cnccn1)C2	28%
C=CCOC(=O)C1=C(C)N=C2SC=C(CC(=O)N3CCCC3)N2C1c1ccccc1Cl (configuration not stated)	-24%
O=C(NC(C(=O)N1CCCCC1)C1CCN(C(=O)CCc2ccccc2)CC1)c1cccs1 (configuration not stated)	-5%
COC(=O)c1ccc2nc(C[C@@H]3C[C@@H](C(C)C)[C@H](CNC(=O)N4CCOCC4)C=C3C)[nH]c2c1	13µM*
Cc1[nH]nc(CN2CCC3(CCN(C4CCCC4)CC3)C(CO)C2)c1Cl (configuration not stated)	-8%
Cn1cc(CNC(=O)c2coc(CN3CCN(C/C=C/c4ccccc4)CC3)n2)cn1	-3%
SMILES	Pf Dd2 growth
O=C(NCC1Cn2cccc2CN1Cc1ccccc1)c1cncc(Br)c1 (configuration not stated)	10µM*
CNc1ncc(CN(C)c2cc(C3CC(N)C3)nc(COC)n2)cn1 (configuration not stated)	-20%
c1cncc(-c2nc3c(c(NCc4ccccc4-n4ccnc4)n2)CNC3)c1	i
COc1ccc(CN2CCC(CO)(CN3CCCC3)CC2)cc1C	i
O=C(Cc1c[nH]c2ncc(-c3ccccc3)cc12)NCc1cnccn1	i
CCc1ccc(CN2CCC(CO)(CN3CCCC3)CC2)cc1	7.1µM*
CC(C)(C)c1cn(C[C@H]2CC3CCN2C[C@@H]3C(=O)NCc2ccc3c(c2)OCO3)nn1 (some centres not stated)	-23%[44.1 µM]
CCC(CO)Nc1ncnc2c1CN(C1CCCNC1)C(=O)CN2C (configuration not stated)	19%
CN(C)[C@@H]1CN(Cc2ccc3[nH]ccc3c2)CC[C@@H]1CNC(=O)C1CC1	i
COCCNc1nc(-c2c(C)noc2C)cc2cc(C(C)C)oc12	-8%[44.1 µM]
O=C(Cc1ccccn1)N1CCC(N2CC3CCCN3C2=O)CC1 (configuration not stated)	9%[44.1 µM]
COC(=O)c1ccc2nc(C[C@@H]3C[C@@H](C(C)C)[C@H](CNC4CCOCC4)C=C3C)[nH]c2c1	-20%
C=CCNC(=O)C[C@@H]1CCN(C(=O)c2ccccc2)C[C@@H]1CC	-5%[44.1 µM]
COc1ccc(CN2CCOC[C@H](OCC(=O)N(C)C)C2)cc1	-4%[44.1 µM]
COc1ccc(CNC(=O)CCC(=O)N2CC3CCCN3c3ccccc32)c(OC)c1 (configuration not stated)	-16%
CCCN1CCC2(CCN([S+](=O)([O-])c3cccc(C(F)(F)F)c3)CC2)Oc2ccccc21	-25%
O=C(CCC1CCCN(S(=O)(=O)c2ccccc2F)C1)NCCN1CCOCC1 (configuration not stated)	-17%
O=C(NC1CCCCC1)N[C@H]1[C@H](O)[C@@H](Sc2ccccc2)[C@@H]2OC[C@H]1O2	-23%[44.1 µM]
CCOC(=O)c1cc(-c2ccccc2)n(CC(=O)Nc2ccc(CC)cc2)c1C	i
O=C(c1n[nH]c2ccccc12)N1CCC2(CC1)CC(N1CCCC1)CCO2 (configuration not stated)	i
COc1cccc(C(=O)Nc2nc3ccc(S(=O)(=O)N4CCCC4)cc3s2)c1	-15%
COC[C@@H]1CN(c2cnccn2)C[C@H]1C(=O)NCCc1cccnc1	5%
CC1Oc2ccc(NC(=O)Nc3ccccc3)cc2CN(Cc2ccccc2)C1=O (configuration not stated)	i
COCCC(=O)NC1CCN(c2cnn(CC3CC3)c(=O)c2)CC1	-1%
CC(=O)N1CCC(CC(=O)N2CCCCCCN(C)C(=O)[C@@H]3CCC[C@@H]32)CC1	8%
SMILES	Pf Dd2 growth
O=C(NC[C@H]1OC[C@@H](N(Cc2ccccn2)Cc2ccccn2)[C@@H]1O)C1CCCC1	i
CC(C)c1ccc(NC(=O)CN2C(=O)NC3(CCS(=O)(=O)CC3)C2=O)cc1	12%
COc1ccc(S(=O)(=O)N2CCCC(Cc3noc(-c4ccccc4)n3)C2)cc1 (configuration not stated)	4.5µM*
Cc1cccc(-n2cc(CN3CC[C@H](CO)[C@@H](O)C3)cn2)c1	-23%
C#C[C@H]1CN2CC[C@H]1C[C@@H]2CNS(=O)(=O)CCC	i
Cc1cc(NC(=O)N2CCCC(Cn3cnc4cccnc43)C2)ccc1Br (configuration not stated)	8.9µM*
COc1ccc(NC(=O)O[C@@H]2C=C[C@H](c3c(C)nn(-c4ccc(C)c(Cl)c4)c3C)C2)cc1	i
Cc1nccn1CCNC(=O)CCC[C@H]1NC[C@@H]2C[C@H]1CN(Cc1ccccc1)C2	3.5µM*
CCC1CCCCN1CCCNC(=O)c1c(O)nc2ccccn2c1=O (configuration not stated)	-5%
Cc1ccc(-c2cc(C(=O)N3CCC(Cc4nncn4C(C)C)CC3)c3ccccc3n2)cc1C	5µM*
CN(C)C(=O)c1ccc(-c2cc(NC3CCCC3)nc3[nH]ccc23)o1	8.9µM*
Cc1ccc(S(=O)(=O)N2CCCC(CCC(=O)NCCCc3ccccc3)C2)cc1 (configuration not stated)	-4%
Cc1ncsc1CN1CCCCCNC(=O)[C@@H]2CCC[C@@H]21	i

Compound activity as filed in PubChem.
